Shown is part of a subset that was picked to be rich in hits.
RECQ1 inh-1: qHTS Assay for Inhibitors of RecQ-Like Dna Helicase 1 (RECQ1). hit rate 0.54% among 240,000. Potency, µM (series often up to 57.3 µM), hits mostly inhibitors. ATP-dependent DNA helicase Q1 (Homo sapiens), P46063. RECQ1 DNA unwinding, red fluorescence kinetic read; note: nearly all actives have a fitted effect of over 30% in size
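50 nM RECQ1T1 preincubated 15 min with compound in Tris pH 8.0 buffer with MgCl2, DTT, Tween-20 and 2.5 ug/ml poly(dI-dC); started with 200 nM TAMRA/BHQ-2 forked duplex and 2 mM ATP. Unwinding read as fluorescence (525/598 nm), two reads 2 h apart.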
L3MBTL1 inh: qHTS Assay for the Inhibitors of L3MBTL1; Lethal(3)malignant brain tumor-like protein 1 (Homo sapiens), Q9Y468; AlphaScreen L3MBTL1–H3K9me1 peptide binding; Potency, µM (titrated, usually from 57.1 µM), most hits filed as inhibitors; hit rate 0.66% among 230,000; AID 485360, 2010; note: nearly all actives have a fitted effect of over 60% in size
Target sequence (Q9Y468 whole entry, looked up): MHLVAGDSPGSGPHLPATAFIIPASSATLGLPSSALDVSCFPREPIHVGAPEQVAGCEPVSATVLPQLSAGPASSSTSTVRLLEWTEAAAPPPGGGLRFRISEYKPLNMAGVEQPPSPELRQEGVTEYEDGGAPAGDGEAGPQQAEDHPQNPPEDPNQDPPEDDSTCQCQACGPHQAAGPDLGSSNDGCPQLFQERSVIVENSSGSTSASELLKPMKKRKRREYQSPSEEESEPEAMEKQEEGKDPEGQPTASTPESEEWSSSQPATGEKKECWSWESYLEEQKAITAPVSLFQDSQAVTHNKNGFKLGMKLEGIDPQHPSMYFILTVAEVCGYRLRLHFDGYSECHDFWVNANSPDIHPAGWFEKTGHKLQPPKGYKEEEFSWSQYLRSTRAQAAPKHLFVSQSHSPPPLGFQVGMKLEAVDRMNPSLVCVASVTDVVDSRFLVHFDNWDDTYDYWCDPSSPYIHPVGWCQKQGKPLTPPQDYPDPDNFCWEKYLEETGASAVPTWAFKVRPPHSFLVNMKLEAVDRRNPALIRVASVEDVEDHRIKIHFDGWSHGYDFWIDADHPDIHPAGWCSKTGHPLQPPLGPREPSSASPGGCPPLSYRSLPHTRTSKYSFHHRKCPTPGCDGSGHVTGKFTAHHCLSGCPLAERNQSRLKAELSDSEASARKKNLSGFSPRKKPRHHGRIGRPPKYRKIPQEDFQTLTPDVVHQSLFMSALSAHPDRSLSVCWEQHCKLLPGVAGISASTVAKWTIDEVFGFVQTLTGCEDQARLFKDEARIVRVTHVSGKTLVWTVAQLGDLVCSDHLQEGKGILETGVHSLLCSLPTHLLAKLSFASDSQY
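AlphaScreen assay: L3MBTL1 (50 nM final) was preincubated 30 min at room temperature with biotinylated H3(1-15)K9me1 peptide (75 nM final), then 30 min with library compounds; streptavidin donor and nickel chelate acceptor beads (10 ug/mL final) added, 30 min dark.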
APE1 inh: qHTS Assay for Inhibitors of the Human Apurinic/apyrimidinic Endonuclease 1 (APE1). recombinant APE1, TAMRA/BHQ-2 abasic DNA cleavage fluorescence. Potency, µM (series often up to 65.8 µM), actives largely listed as inhibitors. hit rate 0.35% among 350,000. DNA repair nuclease/redox regulator APEX1 (Homo sapiens), P27695; note: nearly all actives have a fitted effect of over 55% in size
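Endonuclease cleavage of a quenched abasic-site DNA duplex (50 nM) by APE1 (0.75 nM) was tracked by TAMRA dequenching. Compounds were preincubated with enzyme 15 min at room temperature; data normalized to buffer-only and DMSO wells plus NSC13755 control.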
KDM4E inh: qHTS Assay for Inhibitors of Human Jumonji Domain Containing 2E (JMJD2E) | JMJD2E catalytic domain, FDH-coupled NADH fluorescence (FDH is formaldehyde dehydrogenase) | Lysine-specific demethylase 4E (Homo sapiens), B2RXH2 | Potency, µM (titrated, usually from 57.1 µM), most hits filed as inhibitors | hit rate 1.6% among 230,000; active = well fitted inhibition curve with a large enough effect, not every such curve was filed as active; inconclusive = small, poorly fitted or top-dose-only effect, or another doubt; inactive = no such curve, though single readings can be large or run the other way; note: nearly all actives have a fitted effect of over 50% in size
BLM inh: qHTS Assay for Inhibitors of Bloom's syndrome helicase (BLM). recombinant BLM DNA unwinding, fluorescence dequenching. Potency, µM (highest dose often 56.1 µM), hits mostly inhibitors. hit rate 0.2% among 350,000; note: nearly all actives have a fitted effect of over 35% in size
RECQ1 conf: Confirmation qHTS Assay for Inhibitors of RecQ-Like Dna Helicase 1 (RECQ1). hit rate 28% among 610. RECQ1 helicase DNA unwinding, fluorescence. Potency, µM (titrated, usually from 229 µM), usual class: inhibitors. shares compounds with RECQ1 inh-1. AID 2708, 2010; note: nearly all actives have a fitted effect of over 45% in size
ADP FP counter: Counterscreen for RECQ1 Inhibitors: ADP Fluorescence Polarization Displacement Assay; AID 2711, 2010; ADP fluorescence polarization displacement counterscreen; hit rate 27% among 530; shares compounds with RECQ1 inh-1; Potency, µM (titrated, usually from 228 µM), actives largely listed as inhibitors; note: nearly all actives have a fitted effect of over 45% in size
RECQ1 inh-2: Confirmation qHTS Assay for Inhibitors of RecQ-Like Dna Helicase 1 (RECQ1) - Round 2 Cherry Picks; shares compounds with RECQ1 inh-1; AID 504841, 2011; hit rate 15% among 1,100; recombinant RECQ1 DNA unwinding, red fluorescence; Potency, µM (highest dose often 119 µM), usual class: inhibitors; note: nearly all actives have a fitted effect of over 50% in size
A number is an active result. Unless noted, calls come from the whole dose curve; as a rule, active = well fitted curve in the direction sought with a large enough effect; inconclusive = small, poorly fitted or top-dose-only effect, or another doubt; inactive = no such curve, though single readings can be large; an effect the other way counts as inactive or inconclusive.

For CCc1ccc(OCCCC(=O)NCc2ccccc2)cc1 the results were RECQ1 inh-1 inactive, L3MBTL1 inh inactive, APE1 inh inactive, KDM4E inh inactive and BLM inh inactive.
Screening O=c1oc(-c2ccccc2)nc2c1cnn2-c1ccccc1 returned RECQ1 inh-1 inactive, APE1 inh inactive, KDM4E inh inactive and BLM inh inactive.
COc1ccccc1Nc1c2c(nc3ccccc13)CCC2 was read as APE1 inh inactive and BLM inh inactive.
Screening CCOc1ccc(NC(=O)C(=O)NCc2ccncc2)cc1 returned RECQ1 inh-1 inactive, L3MBTL1 inh inactive, APE1 inh inactive, KDM4E inh inactive and BLM inh inactive.
Screening CC(=O)Nc1ccc(S(=O)(=O)NNc2cccc(C)c2)cc1 returned APE1 inh inactive and BLM inh inactive.
Cc1ccc(NCc2nnc(SCC(=O)O)n2Cc2ccccc2)cc1Cl was read as RECQ1 inh-1 inactive, L3MBTL1 inh inactive, APE1 inh inactive, KDM4E inh inactive, BLM inh inactive, RECQ1 conf inactive and ADP FP counter inactive.
`O=c1cc(N2CCCC2)c2ccccc2o1` gave RECQ1 inh-1 inactive, L3MBTL1 inh inactive, APE1 inh inactive, KDM4E inh inactive and BLM inh inactive.
Screening CC(c1ccccc1)C1C(C#N)=C(N)SC(N)=C1C#N (centres undefined) returned RECQ1 inh-1 inactive, L3MBTL1 inh inactive, APE1 inh inactive, KDM4E inh inconclusive and BLM inh inactive.
For Oc1ccc(C2CNCCc3c2cc(O)c(O)c3Cl)cc1 (centres undefined) the results were RECQ1 inh-1 22.4µM, L3MBTL1 inh inactive, APE1 inh inactive, KDM4E inh inconclusive, BLM inh inactive, RECQ1 conf inconclusive and ADP FP counter 44.7µM.
CC1(OC(=O)c2ccco2)C(=O)C=C2C=C(C3CC3)OC=C2C1=O (centres undefined) was read as RECQ1 inh-1 inactive, APE1 inh inactive, KDM4E inh inactive and BLM inh inactive.
CCC12CN3CC(C)(CN(C1)C3c1c(C)[nH]c3ccccc13)C2=O (centres undefined) was read as BLM inh inactive.
Screening O=C(O)c1ccccc1-c1ccc(/C=C/c2cc(C(F)(F)F)[nH]c(=O)n2)o1 returned RECQ1 inh-1 inconclusive, L3MBTL1 inh inactive, APE1 inh inactive, KDM4E inh inconclusive, BLM inh inactive and RECQ1 inh-2 79.4µM.
CCOC(=O)C(=CNc1ccc(-c2ccco2)c(Cl)c1)C(=O)OCC was read as RECQ1 inh-1 inconclusive, L3MBTL1 inh inactive, APE1 inh inactive, KDM4E inh inconclusive, BLM inh inactive and RECQ1 inh-2 inactive.
`O=C1NC(=Nc2ccc3ccccc3c2)S/C1=C/c1ccco1` gave RECQ1 inh-1 inconclusive, L3MBTL1 inh 28.2µM, APE1 inh inconclusive, KDM4E inh inactive, BLM inh 17.8µM and RECQ1 inh-2 inconclusive.
For CC(=O)COC(=O)C1CC(=O)N(c2ccc(C)c(C)c2)C1 (centres undefined) the results were RECQ1 inh-1 inactive, L3MBTL1 inh inactive, APE1 inh inactive, KDM4E inh inactive and BLM inh inactive.
Screening NC1(C(=O)O)CCc2cc(P(=O)(O)O)ccc21 (centres undefined) returned RECQ1 inh-1 inactive and APE1 inh inactive.
`O=C(N/N=C\c1c(O)ccc2ccccc12)c1ccc(O)cc1` gave L3MBTL1 inh inactive, APE1 inh inactive and BLM inh inactive.
CC(C)CN(C(=O)CCNC(=O)c1ccc(Cl)cc1)c1c(N)n(CC(C)C)c(=O)[nH]c1=O was read as L3MBTL1 inh inactive and APE1 inh inactive.
CCCNC(=O)C1CCC(Cn2c(=O)c3sccc3n(CC(=O)N3CCCC3)c2=O)CC1 (centres undefined) was read as BLM inh inactive.
`COC(=O)/C=c1/sc2nc3ccccc3n2c1=O` gave RECQ1 inh-1 inactive, L3MBTL1 inh inactive, APE1 inh inactive, KDM4E inh inactive and BLM inh inactive.
Screening CC(C)(C)c1ccc(OCC(=O)Nc2ccc(-c3nc4cccnc4o3)cc2)cc1 returned RECQ1 inh-1 inactive, APE1 inh inactive, KDM4E inh inconclusive and BLM inh inactive.
For Cc1ccc(NC(=O)c2cc(S(=O)(=O)NCCc3ccccc3)ccc2F)cc1Cl the results were RECQ1 inh-1 inconclusive, L3MBTL1 inh inactive, APE1 inh inactive, KDM4E inh inactive, BLM inh inactive and RECQ1 inh-2 inactive.
Screening CC(=O)c1ccc(S(=O)(=O)Nc2ccc(-c3ccc4nnc(C)n4n3)cc2)cc1 returned RECQ1 inh-1 inconclusive, APE1 inh inconclusive, KDM4E inh inconclusive, BLM inh inactive and RECQ1 inh-2 inconclusive.
`CCCCCCOC1(c2ccccc2)OC(=O)c2ccccc21` (centres undefined) gave RECQ1 inh-1 39.8µM, L3MBTL1 inh inactive, APE1 inh inactive, KDM4E inh inactive, BLM inh inactive and RECQ1 inh-2 inactive.
CCOC(=O)c1c(N)sc(N)c1C(=O)OCC was read as RECQ1 inh-1 inactive, L3MBTL1 inh inactive, APE1 inh inconclusive, KDM4E inh inactive and BLM inh inactive.
Screening CCCCn1c(N)c(N(CCOC)C(=O)CSc2n[nH]c(-c3ccc(C)cc3)n2)c(=O)[nH]c1=O returned L3MBTL1 inh inactive and APE1 inh inactive.

Screening results: PubChem BioAssay, National Center for Advancing Translational Sciences (NCATS)
